PBM binding z-score data for 40 sequences are collected here from the supplement of paper PMC6555819.

For the assay, the system named is VDR:RXRa (NR concentration 270 nM, RXRa partner concentration 90 nM). Description: PBM binding z-score (relative to random genomic background probes); higher = stronger binding; sequences stand for … in GC…GCGATTGACAGCGTAGAATGAAGG
As for the experimental part:
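Protein-binding microarray (Agilent 4x180K custom design, double-stranded 60-nt probes: 5' GC cap, 34-nt variable region, 24-nt constant primer region; full probe sequence given). Purified or IVT nuclear receptor:RXRα heterodimers (3:1 NR:RXRα, mostly 270:90 nM) or homodimers were incubated for 1 h in PBS with 2% milk and no ligand, then detected with Alexa488 antibodies. Fluorescence from o1-orientation probes (~5 replicates averaged) was converted to z-scores against 500 random hg19 background probes. Variable regions are seed direct-repeat (DR0–DR5) sites, all their single-nucleotide variants and half-site ablations.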
AGTCAAAGTTCATCTAGGCAACGTAAGATATGCT had a PBM binding z-score of 4.9.
For the sequence CGGACTAGGTCAAGGACAGTGAATCTCCGCACGC, the PBM binding z-score came to 0.867.
Next, AGTCAAAGTTCATCTAGGGAACGTAAGATATGCT: 4.73; ATCTCTAGTTAACAAGTTCAGTGAAAGAGAGGAC: 2.52; GCTAGTTGGTCAGTAAGAGGTCACACACCGGTCG: 4.12.
The sequence CCGACTGGGGCAAGGATACCATAACGCACAGCCA gave a PBM binding z-score of -0.596.
As for CCCCGGAGGACAACAGGAGGTCAGAGCTGCCAGA, the figure is 1.91; as for ACTCGGAGGACAAAGGTCAGAGTTACGCCAGTGA, 3.42.
Next, CAAACTAGGTCAGCGGAAGGTCAAAGTCCGCATG: 5.07; CTCGAAAGGTCGTGCTCAGGTGAGTTTACCAAAC: 3.98.
Next, TAGCCTTGGTCAGATCGGGCCAGTATACGCTATA: -0.557.
Consider GCGGCTGGGGCAAAGCAGGTTACCATAAGGTTGG, for which the PBM binding z-score was determined as 0.192.
Next, ATATGTAGGTTGGCTGGGGTCATTCAGACTAGGC: 5.67.
The sequence AGTCAAAGTTCAGGACGAGGTAACCTAAAGCACG displayed a PBM binding z-score of 2.94.
As for TATACAGGGTCAAACGCCAGAGTACGAATGTCGA, the figure is 5; as for CGTCCAAGGTCATAGGAGGTCAGTTAAGACAGAT, 6.3.
Next, GCTAGCAGGCCATTTGGTTCACTCAATGACGGGC: 1.28; ACAGACAGGTGATGAAGGTAACTGAGGCTATCAT: 0.346.
As for TCTATTAGTTGGTTAGGGCAACCGAAACAGCGGA, the figure is 0.428.
In the case of AGAACGAGGGCAATGAGTTGACAGCACGGGTGGC, the PBM binding z-score was 5.03.
As for CAAACTAGGTCCAGAGGTCAAAGTCCGCTTCCCG, the figure is 5.14; as for GCTTACGGGTCAAAGGTTATAGCTTGAATAGAAT, 5.25; as for GCTAGCTGGCCATTTGGGTCACTCAATGACGGGC, -0.155.
As for TCATATAGGTAATACAGGGGAAAGTCGGCATCTA, the figure is 1.06.
Next, GGAACGAGGGCAAAGTTGATAACATCTGTCGACG: 1.68; TCGAGTGGGTTAGTCGGGGCATTCAGCCAACATA: 2.25.
On to CCTAGCACGCCAGGGTCACTCAAGCATTTCGCTT, for which the PBM binding z-score was 2.56.
Regarding TGAATGAGGTTAACGATCAGGGAACGTGGCGTCG, the PBM binding z-score worked out at 1.05.
As for TCATATAGGTAAACAGGTGCAAGTCCGTAAGTTA, the PBM binding z-score is 3.49.
Next, AGAATGAGGTTACGAAAGATCAGGGAAACGCTTG: 1.52; CCTTACGGGTCACTGACAGGCTATAGCATTTGGA: 3.07; ATCGAAAGGTCGAGGTGTGTATAGAGAAAGGGAA: 2.32.
Next, TCTAGTTGGTCAAACGTCACACACTCGAAATGCG: 0.811; CGTCCAAGGTCAATGCTCGGTCAGTGAAAGCATT: 4.21.
As for CCTCCTGGGCCACGAAAGGTCATTGATTCAGTGA, the figure is 4.04; as for CATACTGGGCCAAGGTCATTGATCAGTCAAAGCA, 3.48.
TCTCGTTGGTCAAAGGTCACACACTCGAAATGCG returned a PBM binding z-score of 5.25.
As for GCTTGTAGATCAAGGTTACGAAAGACTAAGCTAA, the figure is 0.359.
As for GCAGACAGGTGAAACGCAGCTAACTCAGGGTGGC, the figure is -0.847; as for TCGAGTAGGTTACCAATGGGCCATTCAGCTTTCT, 0.0845.
